SMILES strings stand for the structures. This is part of a sample that, as a whole, favours compounds with a hit. Of some 83,000 tested, about 20% had one in any assay.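 How to read the values: 0–100, growth inhibition (40 = 60% inhibited); 0, no net growth; -100 to 0, cell death (-40 = 40% of starting cells died; -100 = all dead).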 Unmarked numbers belong to inactive results. Active and inactive are the calls of the source. How the source made its calls: active means growth percent below 10; inactive means the rest.

Test systems include NCI-H23 lung; NCI-H226 lung; NCI-H322M lung; HOP-62 NSCLC; NCI-H460 lung; HOP-92 NSCLC; NCI-H522 lung; A549/ATCC NSCLC; 786-0 renal; COLO 205 colon.
Holding throughout (assay): NCI-60 one-dose screen, 48 h (100 = growth as untreated, 0 = no growth, -100 = all killed)
Holding throughout (details): 10 µM unless noted

As to `O=C(N/N=C/c1ccc(F)cc1)c1ccc(C(F)(F)F)nc1Nc1cccc(C(F)(F)F)c1`, the growth was 11.3% with NCI-H23 lung; 9.45% (active) in the assay on NCI-H226 lung; -14.5% (active) in the assay on NCI-H322M lung; -14.1% (active) in the assay on HOP-62 NSCLC; -17.7% (active) in the assay with NCI-H460 lung; -25.2% (active) with HOP-92 NSCLC. Further, the growth is -15.9% (active) with NCI-H522 lung, -10.9% (active) in the assay on A549/ATCC NSCLC, -29.7% (active) in the assay with 786-0 renal and 7.69% (active) in the assay on COLO 205 colon.
On to `COc1ccc(C(c2cc(OC)c(OC)c(OC)c2)N2CCN(c3ccccc3)CC2)cc1` (stereo not given), for which the growth in the assay with NCI-H23 lung was 84.4%; in the assay with NCI-H226 lung, 101%; in the assay on NCI-H322M lung it was 83.7%; with HOP-62 NSCLC, 88.9%; in the assay with NCI-H460 lung, 96.9%; in the assay on HOP-92 NSCLC, 86.7%. Moreover, the growth was 56.5% in the assay on NCI-H522 lung, 85.7% with A549/ATCC NSCLC, 101% in the assay on 786-0 renal and 92.7% in the assay on COLO 205 colon.
For the molecule `N#Cc1c(-c2ccc(Cl)cc2)nc(NN=Cc2cccc(O)c2)nc1N1CCOCC1`, the growth in the assay with NCI-H23 lung is 100%; with NCI-H226 lung, 92.9%; with NCI-H322M lung, 86.3%; in the assay on HOP-62 NSCLC, 87.8%; with NCI-H460 lung it was 77.9%; with HOP-92 NSCLC, 63.3%. The growth in the assay on NCI-H522 lung is 74.8%; in the assay on A549/ATCC NSCLC it was 72.7%; with 786-0 renal it was 64.3%; in the assay on COLO 205 colon it was 85.7%.
`COc1ccc(/C=N/C2=C(C#N)C(c3cccc(Cl)c3)c3c(ccc4ccccc34)O2)cc1` (stereo not given): the growth in the assay with NCI-H23 lung was 53.5%; in the assay with NCI-H226 lung, 36%; in the assay on NCI-H322M lung, 62.7%; with HOP-62 NSCLC, 49.5%; in the assay on NCI-H460 lung, 16.8%; with HOP-92 NSCLC, 44.8%. Besides, the growth in the assay on NCI-H522 lung was 3.61% (active); in the assay with A549/ATCC NSCLC, 44.9%; in the assay on 786-0 renal, 19.8%; in the assay on COLO 205 colon, 31.3%.
On to `Cc1nc(N2CCOCC2)sc1S(N)(=O)=O`, for which the growth is 102% in the assay on NCI-H23 lung; 84.5% with NCI-H226 lung; 94% in the assay on NCI-H322M lung; 94.5% in the assay with HOP-62 NSCLC; 102% in the assay on NCI-H460 lung; 88.2% in the assay on HOP-92 NSCLC. Also, the growth with NCI-H522 lung is 92.8%; in the assay on A549/ATCC NSCLC, 101%; in the assay on 786-0 renal, 101%; in the assay with COLO 205 colon, 104%.
For `COc1ccc(NC(=O)c2sc3nc(C)c(C(=O)/C=C/c4cccc(OC)c4)cc3c2N)cc1`, the growth is 54.6% with NCI-H23 lung; 71.8% with NCI-H226 lung; 18% in the assay on NCI-H322M lung; 61.8% with HOP-62 NSCLC; -7.38% (active) in the assay on NCI-H460 lung; 90.9% in the assay on HOP-92 NSCLC. Besides, the growth is 39.2% in the assay on NCI-H522 lung, 13.2% in the assay on A549/ATCC NSCLC, 10.9% in the assay with 786-0 renal and 45.9% in the assay on COLO 205 colon.
With `COc1ccc(-c2csc(N(C(=O)N3CCN(c4cc5c(cc4F)c(=O)c(C(=O)O)cn5C4CC4)CC3)c3ccccc3)n2)cc1`, the growth in the assay on NCI-H23 lung is 4.28% (active); with NCI-H226 lung it was 28.5%; with NCI-H322M lung, 4.9% (active); in the assay on HOP-62 NSCLC it was 9.2% (active); with NCI-H460 lung, 3.65% (active); in the assay on HOP-92 NSCLC, -18.1% (active). Besides, the growth with NCI-H522 lung is -21.8% (active); in the assay with A549/ATCC NSCLC, 13.6%; with 786-0 renal, 19.6%; with COLO 205 colon, 17.9%.
For `CC1=C(C(=O)OC(C)C)C(c2ccc3c(c2)OCO3)NC(=S)N1` (stereo not given), the growth in the assay on NCI-H23 lung is 99.2%; in the assay with NCI-H226 lung, 84.1%; in the assay on NCI-H322M lung it was 108%; in the assay with HOP-62 NSCLC, 119%; in the assay with NCI-H460 lung it was 110%; with HOP-92 NSCLC, 96.6%. Besides, the growth in the assay with NCI-H522 lung was 86.4%; in the assay with A549/ATCC NSCLC, 104%; in the assay with 786-0 renal, 104%; in the assay with COLO 205 colon, 123%.
Turning to `O=C(O)c1[nH]c(=O)[nH]c(=O)c1[N+](=O)[O-]`, the growth in the assay on NCI-H23 lung is 109%; in the assay on NCI-H226 lung it was 108%; in the assay with NCI-H322M lung it was 119%; with HOP-62 NSCLC it was 104%; in the assay on NCI-H460 lung it was 115%; in the assay with HOP-92 NSCLC, 88%. Moreover, the growth in the assay on NCI-H522 lung is 138%; in the assay with A549/ATCC NSCLC it was 106%; with 786-0 renal it was 106%; in the assay with COLO 205 colon it was 112%.
Consider `Cn1cc(-c2csc(-c3c[nH]c4ccc(Br)cc34)n2)c2cnccc21`, for which the growth in the assay with NCI-H23 lung was -64.2% (active); in the assay with NCI-H226 lung it was -55.7% (active); in the assay on NCI-H322M lung, -44.5% (active); in the assay on HOP-62 NSCLC, -66.7% (active); in the assay on NCI-H460 lung, -82.4% (active); in the assay on HOP-92 NSCLC it was -86.2% (active). Moreover, the growth was -66.8% (active) in the assay on NCI-H522 lung, -77.5% (active) in the assay on A549/ATCC NSCLC, -90.5% (active) in the assay with 786-0 renal and -72.9% (active) in the assay with COLO 205 colon.
As to `N#C/C(=C\c1ccc(-c2ccc(Cl)cc2)o1)C(=O)Nc1ncc(Cc2ccc(Cl)cc2)s1`, the growth with NCI-H23 lung is 31.8%; in the assay with NCI-H226 lung it was 65%; in the assay with NCI-H322M lung, 22.8%; with HOP-62 NSCLC, -9.27% (active); with NCI-H460 lung, -38.3% (active); in the assay on HOP-92 NSCLC, 94.6%. Moreover, the growth in the assay on NCI-H522 lung was 46.3%; in the assay with A549/ATCC NSCLC, -8.3% (active); with 786-0 renal, 42%; in the assay on COLO 205 colon, 57.2%.
With `O=C1/C(=C/c2ccc(-c3ccc(Br)cc3)o2)SC(=S)N1CCc1ccc(O)cc1`, the growth was 75.8% in the assay with NCI-H23 lung; 90.2% in the assay with NCI-H226 lung; 84.5% in the assay with NCI-H322M lung; 90.6% in the assay on HOP-62 NSCLC; 60.3% in the assay on NCI-H460 lung; 60% in the assay on HOP-92 NSCLC. Moreover, the growth with NCI-H522 lung is 13.7%; with A549/ATCC NSCLC, 67.5%; in the assay with 786-0 renal it was 5.73% (active); with COLO 205 colon, -27.8% (active).
With `CCOC(=O)c1cnc2ccccc2c1Cl`, the growth in the assay on NCI-H23 lung is 96.9%; in the assay with NCI-H226 lung, 99.2%; in the assay on NCI-H322M lung it was 122%; in the assay with HOP-62 NSCLC, 99.6%; in the assay on NCI-H460 lung, 93%; in the assay with HOP-92 NSCLC it was 70.4%. Also, the growth was 92.1% with NCI-H522 lung, 104% in the assay on A549/ATCC NSCLC, 94.3% in the assay with 786-0 renal and 96.2% with COLO 205 colon.

The record behind these values is PubChem BioAssay (NCI).
